Experimental data reported in PubChem BioAssay (NCI).
Where “and” joins values, the source holds several entries; their conditions need not be identical. Equal values may be shown once. The panel holds about 83,000 compounds, 20% with a hit somewhere; the sample as a whole holds those more often.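 Values shown are percent growth following 48 h exposure of cells in 96-well plates to a single concentration of compound; below 10 was considered active.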 Calls of active or inactive are those of the source.

What was measured:
Experiment in all cases: NCI-60 one-dose screen, 48 h (100 = growth as untreated, 0 = no growth, -100 = all killed)
NCI-H226 lung = details: 10 µM
NCI-H322M lung = details: 10 µM
HOP-62 NSCLC = details: 10 µM
NCI-H460 lung = details: 10 µM
A549/ATCC NSCLC = details: 10 µM
786-0 renal = details: 10 µM
COLO 205 colon = details: 10 µM
DU-145 prostate = details: 10 µM
SF-268 CNS = details: 10 µM
SF-295 CNS = details: 10 µM
SF-539 CNS = details: 10 µM
HT29 colon = details: 10 µM
SNB-75 CNS = details: 10 µM
SNB-19 CNS = details: 10 µM
U251 CNS = details: 10 µM
PC-3 prostate = details: 10 µM
EKVX NSCLC = details: 10 µM
UO-31 renal = details: 10 µM
ACHN renal = details: 10 µM
HL-60(TB) leukemia = details: 10 µM unless noted

Structure (SMILES) | growth (NCI-H226 lung) | growth (NCI-H322M lung) | growth (HOP-62 NSCLC) | growth (NCI-H460 lung) | growth (A549/ATCC NSCLC) | growth (786-0 renal) | growth (COLO 205 colon) | growth (DU-145 prostate) | growth (SF-268 CNS) | growth (SF-295 CNS) | growth (SF-539 CNS) | growth (HT29 colon) | growth (SNB-75 CNS) | growth (SNB-19 CNS) | growth (U251 CNS) | growth (PC-3 prostate) | growth (EKVX NSCLC) | growth (UO-31 renal) | growth (ACHN renal) | growth (HL-60(TB) leukemia)
C/C=C/CC(C)C(O)[C@H](NC(=O)[C@@H]1CCCN1C(=O)C(C)(C)NC(=O)CCCCCCC)C(=O)N[C@@](C)(CC)C(=O)N[C@@H](CCC(N)=O)C(=O)N[C@H](CCC(N)=O)C(=O)NC(C)(C)C(=O)NC(C)(C)C(=O)N[C@@H](CCC(N)=O)C(=O)N[C@H](CC(C)C)C(=O)N[C@H](CO)CC(C)C (some centres undefined) | 105% (inactive) and 6.63% (active) | 108% (inactive) and 70% (inactive) | 95.9% (inactive) and 14.5% (inactive) | 105% (inactive) and 13.1% (inactive) | 109% (inactive) and 30% (inactive) | 103% (inactive) and 39.8% (inactive) | 118% (inactive) and -46.4% (active) | 110% (inactive) and -35.4% (active) | 107% (inactive) and -8.99% (active) | 98.8% (inactive) and -22.2% (active) | 100% (inactive) and -45.7% (active) | 113% (inactive) and 37.8% (inactive) | 109% (inactive) and -30.3% (active) | 101% (inactive) and 14% (inactive) | 101% (inactive) and -17.8% (active) | 103% (inactive) and 17.3% (inactive) | 100% (inactive) and 5.16% (active) | 96.7% (inactive) and 16.1% (inactive) | 103% (inactive) and 32% (inactive) | –
COc1cc2c(cc1OC)[C@@H]1N(CC2)C(=O)c2ccccc2[C@@]1(C)C(=O)O | 111% (inactive) | 102% (inactive) | 108% (inactive) | 109% (inactive) | 111% (inactive) | 99.9% (inactive) | 115% (inactive) | 110% (inactive) | 110% (inactive) | 101% (inactive) | 105% (inactive) | 107% (inactive) | 108% (inactive) | 98.4% (inactive) | 106% (inactive) | 104% (inactive) | 103% (inactive) | 97.3% (inactive) | 110% (inactive) | 104% (inactive)
C/C=C/CC(C)C(O)[C@H](NC(=O)[C@@H]1CCCN1C(=O)C(C)(C)NC(=O)CCCCCCCCC)C(=O)N[C@@](C)(CC)C(=O)N[C@@H](CCC(N)=O)C(=O)N[C@H](CCC(N)=O)C(=O)NC(C)(C)C(=O)NC(C)(C)C(=O)N[C@@H](CCC(N)=O)C(=O)N[C@H](CC(C)C)C(=O)N[C@H](CO)CC(C)C (some centres undefined) | -0.538% (active) and 75.5% (inactive) | 31% (inactive) and 67.6% (inactive) | -12.3% (active) and 28.3% (inactive) | -56.6% (active) and 12.7% (inactive) | 78.8% (inactive) and 99.8% (inactive) | -39.5% (active) and 25.2% (inactive) | -10.4% (active) and 50.9% (inactive) | -94.5% (active) and -42.1% (active) | -77% (active) and 4.8% (active) | -64.6% (active) and -30.2% (active) | -69.3% (active) and 12% (inactive) | 58.1% (inactive) and 90.2% (inactive) | -55.9% (active) and -38.8% (active) | -28.9% (active) and 35.2% (inactive) | -89.3% (active) and 13.7% (inactive) | 21.4% (inactive) and 32.4% (inactive) | 0.155% (active) and 23% (inactive) | 39.1% (inactive) and 62.6% (inactive) | 40.3% (inactive) and 68.4% (inactive) | 1.3% (active) and 79.5% (inactive)
CC1=C2C(=C[C@@](C)(C=O)[C@@H]2O)C(=O)[C@](C)(O)C12CC2 | 46.1% (inactive) | 26.5% (inactive) | 8.06% (active) | 5.09% (active) | 8.13% (active) | 5.21% (active) | -28.2% (active) | 9.15% (active) | 12.2% (inactive) | 3.31% (active) | -10.7% (active) | 4.21% (active) | -3.53% (active) | 20.7% (inactive) | 4.74% (active) | 6.53% (active) | 15% (inactive) | -13.3% (active) | -18.5% (active) | -12% (active)
